Assay outcomes deposited in PubChem by Fisher Drug Discovery Resource Center.
mcGAS RapidFire: inhibitors of mouse cGAS; inhibition, % at 12.5 µM; Q8C6L5; recombinant mouse cGAS, cGAMP by RapidFire MS; hit rate 0.18% among 130,000;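 active = inhibition of cGAS enzyme activity at or above 60%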;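 note: enzyme stimulated by 45 bp dsDNA with ATP and GTP substrates; cGAMP share of summed cGAMP plus half ATP and half GTP signals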
Target sequence (Q8C6L5 whole entry, looked up): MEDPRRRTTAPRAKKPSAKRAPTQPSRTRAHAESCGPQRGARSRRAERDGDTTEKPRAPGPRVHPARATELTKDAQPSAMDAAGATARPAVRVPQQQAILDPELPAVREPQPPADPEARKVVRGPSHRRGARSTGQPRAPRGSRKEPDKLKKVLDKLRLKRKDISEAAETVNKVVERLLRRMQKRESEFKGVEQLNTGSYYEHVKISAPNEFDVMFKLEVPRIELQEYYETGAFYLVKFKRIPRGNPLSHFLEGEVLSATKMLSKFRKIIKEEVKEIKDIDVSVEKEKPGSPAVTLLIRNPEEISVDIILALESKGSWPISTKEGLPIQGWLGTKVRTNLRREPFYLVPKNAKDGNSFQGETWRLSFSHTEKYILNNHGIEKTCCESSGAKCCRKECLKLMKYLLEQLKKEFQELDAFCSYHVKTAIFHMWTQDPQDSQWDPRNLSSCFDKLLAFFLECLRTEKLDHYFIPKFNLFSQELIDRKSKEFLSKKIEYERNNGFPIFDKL
Each line names hits and unclear results; the compound was inactive in the other large screens; ! = not confirmed by another sample. The sample as a whole holds a higher share of hits than the screen did.

O=C1NC2(CCOc3ccccc32)C(=O)N1CCN1C(=O)c2ccccc2C1=O (stereo not given)	none
CCc1nn2c(N)c(C=C3C=CC(=O)C=C3)c(=O)nc2s1	mcGAS RapidFire 89
CNc1cncc(-c2cccc(C)c2)n1	none
COc1ccc2cc(CN3CCCN(c4ccncc4)CC3)c(=O)[nH]c2c1	mcGAS RapidFire 60
C[n+]1c2cc(N)ccc2cc2ccc(N)cc21	mcGAS RapidFire 99!
O=C1OCC(CO)(CO)N=C1NNc1ccc(Cl)cc1	none
CN(CCc1ccccn1)c1ncccc1CNC(=O)c1ccc2c(c1)OCO2	none
C/C(N)=C(/C#N)C(=O)CSc1nnc(-c2cccc(C)c2)n1C	none
COc1ccc(C(C)NCC(O)COc2ccc(Cl)cc2Cl)cc1F (stereo not given)	none
OCc1cn(-c2ccccc2Cl)nn1	mcGAS RapidFire 94
Nc1c(C=C2C=CC(=O)C=C2)c(=O)nc2sc(-c3ccccc3)nn12	none
S=C(NCC1CCCO1)N1CCN(C(=S)NCC2CCCO2)CC1 (stereo not given)	none
COC(=O)[C@]1(C)N[C@H](c2cc3ccccc3n(C)c2=O)[C@@H]2C(=O)N(C)C(=O)[C@@H]21	none
O=C(O)C1Sc2[nH]c(=O)sc2C2c3cc(Cl)cc(Cl)c3OC(=O)C12 (stereo not given)	none
CC1(C(=O)NCc2cccnc2)CCN1CC1CCCCC1 (stereo not given)	none
CCCc1nnc(SCc2cc(C)on2)n1CC(=O)O	none
CS(=O)(=O)c1nnnn1-c1ccccc1Cl	none
C=CCN(CC#Cc1ccccc1)C(=O)c1coc2c1C(=O)CCC2	none
CC(C)(C)OC(=O)Nc1ccsc1Br	mcGAS RapidFire 66!
CN(CCNC(=O)c1ccn(-c2ccccc2Cl)n1)C1CC1	none
Cc1nn(CC(=O)c2ccc(Cl)cc2Cl)c(C)[n+]1N	none
Cc1nc2nc(C)c(Br)c(=O)n2[nH]1	mcGAS RapidFire 69
N[n+]1cnn(CC(=O)c2ccccc2)c1	none
Nc1c2ccccc2nc2ccccc12	mcGAS RapidFire 78!
CC(C)n1ccc(CNC(c2cccs2)C(C)(C)C)n1 (stereo not given)	none
O=c1/c(=C/c2ccc(N3CCOCC3)cc2)sc2nc3cc(Br)cnc3n12	mcGAS RapidFire 81
Cc1sc2nc(CN3CCCC3)nc(NCC(=O)NC(C)(C)C)c2c1C	none
Cc1nnc(NC(=O)CSc2nnc(CNC(=O)COc3ccccc3)n2-c2ccc(Br)cc2)s1	none
CN(CC1CCOCC1)C(=O)c1cc(COc2cccc3cnccc23)on1	none
Clc1ccc2c(-n3ccnc3)ccnc2c1	mcGAS RapidFire 67
CN(Cc1n[nH]c2c1CCCC2)C(=O)c1cn(CC2CCCCC2)nn1	none
O=C1CC2(CCCC2)C(=O)N1CN1CCN(S(=O)(=O)c2ccc(Cl)s2)CC1	none
O=C(CSCc1ccccc1)c1ccccc1Br	none
CC(C)(C)OC(=O)Nc1ccncc1C(=O)c1ccccc1	none
Nc1c(C=C2C=CC(=O)C=C2)c(=O)nc2sc(-c3ccccc3Cl)nn12	none
N[n+]1cnn(CC(=O)c2ccc(Br)cc2Br)c1	mcGAS RapidFire 83
CCC(=O)Nc1ccc(C(=O)Cn2cc(Br)cn2)cc1	none
COc1ccc2[nH]c(=O)c(CN3CCC(N4CCCC(O)C4)CC3)cc2c1 (stereo not given)	none
CCOc1c(CC)cnc2c1c(=O)n(CC(N)=O)c(=O)n2C	none
Cc1cc(-c2ccc(NN=C3C=Cc4c(S(=O)(=O)O)cc(S(=O)(=O)O)c(N)c4C3=O)c(C)c2)ccc1NN=C1C=Cc2c(S(=O)(=O)O)cc(S(=O)(=O)O)c(N)c2C1=O	mcGAS RapidFire 95
Cc1ccc(NS(=O)(=O)c2cc(F)cc(F)c2)cc1C(=O)O	none
Cc1cc2nn(CN3CCN(c4ncccn4)CC3)c(=S)n2c2ccccc12	none
O=C1NC2(CCOc3ccccc32)C(=O)N1Cc1coc(-c2cccs2)n1 (stereo not given)	mcGAS RapidFire 95
S=c1n(CN2CCCC2)nc(C2COc3ccccc3O2)n1-c1ccccc1 (stereo not given)	none
CC(=O)Nc1nc2nc(C)c(C)c(=O)n2[nH]1	none
O=C(O)CC12CSc3[nH]c(=O)sc3C1c1ccccc1OC2=O (stereo not given)	none
COc1ccc2[nH]c(=O)c(CN3CCCOC(Cn4cccn4)C3)cc2c1 (stereo not given)	none
N[n+]1cnn(CC(=O)c2ccccc2Br)c1	mcGAS RapidFire 98
CN1CCN(C)C(CNC(=O)C2CC2c2ccc(Cl)c(Cl)c2)C1 (stereo not given)	none
Cc1cc(C)cc(CN2C(=O)NC3(CCOc4ccccc43)C2=O)c1 (stereo not given)	none
c1ccc2c(c1)OCC(c1nn3c(CN4CCOCC4)nnc3s1)O2 (stereo not given)	none
COc1ccc2cc(CNC(=O)NC(C)c3ccc(F)c(F)c3)ccc2c1 (stereo not given)	none
Nc1c2c(nc3ccccc13)CCCC2	none
Cc1cc(OCCCC(=O)N2CCC(NC(=O)c3ccccn3)CC2)ccc1Cl	none
Cc1nc(C)c(C(C)NC(=O)NC2CCCC(C)C2)s1 (stereo not given)	none
CCn1cc(S(=O)(=O)Nc2ccc(I)cc2C)cc1C(=O)O	none
CNC(=O)CN1CCN(C(=O)c2cc3c(F)cccc3[nH]2)CC1=O	none
CCCCS(=O)(=O)N(C)C(=O)c1cscc1C	none
Cn1ccsc1=NC(=O)c1ccc(NC(=O)OC(C)(C)C)cc1	none
Clc1ccc2c(Oc3ccc(Br)cc3)ccnc2c1	none
Clc1ccc(Oc2ccnc3cc(Cl)ccc23)cc1	none
Cc1cc(O)cc(O)c1C(=O)O	none
Cc1ccc(S(=O)(=O)C(C)c2ncc(C(C)(C)C)o2)cc1C (stereo not given)	none
CCOc1cc(/C=c2\sc3nc4cc(Br)cnc4n3c2=O)ccc1O	none
CCCn1c(=O)n(CCC(=O)N2CCCn3ncnc32)c2ccccc21	none
O=C1Oc2ccccc2C2c3sc(=O)[nH]c3SCC12 (stereo not given)	mcGAS RapidFire 91
O=C(C1CC1c1ccc(Cl)c(Cl)c1)N1CCCn2ncnc21 (stereo not given)	mcGAS RapidFire 96
C(=NN=Cc1nc(-c2ccccc2)n2ccccc12)c1nc(-c2ccccc2)n2ccccc12	none
CCN1CC(CNC2CCN(c3cccc(NC(=O)c4ccccc4OC)c3)CC2)CC1=O (stereo not given)	none
CCc1nnc2n1NC(C)=C(C(=O)Nc1ccccc1)S2	none
N#CCC1(COC(=O)c2ccsc2)CC1	none
Cc1cc(C)c(C(=O)O)c(=O)[nH]1	none
CCn1nc(C(=O)O)c2c1CCC(NCc1nn(CC)c3ccccc13)C2 (stereo not given)	none
COc1ccc(S(=O)C(C)c2ncc(C(C)(C)C)o2)cc1OC (stereo not given)	mcGAS RapidFire 68
Cc1ccc2c(N)cccc2n1	none
CN(CC(O)COc1ccc(Cl)cc1Br)C1CCCC1S(C)(=O)=O (stereo not given)	none
Cc1ccc(C(=O)N2CCC(n3nccc3NC(=O)CCOc3ccccc3)CC2)s1	none
CC(Nc1cccc(NC(=O)CO)c1)c1ncc(C(C)(C)C)o1 (stereo not given)	none
CN1C(=O)CON=C1c1ccc(F)cc1	none
Cc1cc(O)c(C=O)c(O)c1C(=O)O	mcGAS RapidFire 82
COc1cccc2cc(CNC(C)c3ccc(F)c(F)c3)oc12 (stereo not given)	mcGAS RapidFire 67
CCN1CC(CCN2CCOCC2)C(C(c2ccccc2)c2ccccc2)C1=O (stereo not given)	none
c1ccc2c(c1)OCC(c1nn3c(CN4CCCCCC4)nnc3s1)O2 (stereo not given)	mcGAS RapidFire 70
CCCc1nc2nc(C)c([N+](=O)[O-])c(=O)n2[nH]1	none
CCOC(=O)Cn1c(=NC(=O)c2ccc3ncsc3c2)sc2cc(S(C)(=O)=O)ccc21	none
CN(C)c1ccc(NC(=O)C2CSc3ccccc3O2)nc1 (stereo not given)	none
